From ChEMBL document CHEMBL3988442, “University of Dundee, Small-Polar-MMV Screening Library” (2021)
Hit rate of the full screen: of about 48,000 compounds, about 13,000 (27%) showed an effect of 50% or more. This is one part of the list.

What follows are compounds tested on Wolbachia pipientis (assay: Anti-Wolbachia Cell-Based Screen). Settings: 5 µM.
Format: functional
Design: scale not given: in the data most compounds retested in dose-response had high values

Row | Structure (SMILES) | Percent Effect [%]
1 | Cc1ccc2oc(=O)n(CCC(=O)N3CCN(C)C(=O)C3)c2c1 | 7.292
2 | COc1ccc([C@@H]2CN(C(=O)CS(C)(=O)=O)C[C@H]2NC(C)=O)cc1 | -2.286
3 | CN1CC(=O)N(c2cccc(F)c2)CC12CCN(Cc1ccccn1)C2 (centres undefined) | 2.437
4 | Cc1ccc(OCC(=O)N2CCCC(n3nc(C)nc3C)C2)cc1 (centres undefined) | 110.7
5 | O=C(c1cccc2ncccc12)N1CCCN(c2cccnn2)CC1 | -3.765
6 | O=C(Nc1ccccc1)N1CCn2nnc(COc3cccnc3)c2C1.O=C(O)C(F)(F)F | -20.87
7 | O=c1ccc2c([nH]1)CCN(S(=O)(=O)c1ccc3c(c1)OCCO3)C2 | 2.836
8 | OCC1CCN(c2ccc(NCc3ccsc3)nc2)CC1 | -9.25
9 | O=C1CN(C(=O)c2nnn(-c3ccc(C(F)(F)F)cc3)n2)CCN1 | 7.084
10 | O=C(O)C(F)(F)F.O=C([C@H]1COC[C@H]2CN(C3CCCC3)C[C@H]21)N1CCCCO1 | -5.445
11 | CC(NCc1cnc(C2CCC2)s1)c1cccc(-n2ccnc2)c1 (centres undefined) | -10.94
12 | O=C([C@@H]1C[C@@H]2CCN(C3CCOCC3)C[C@@H]2O1)N1CCOCC1 | 114
13 | Cc1occc1C(=O)N1CCO[C@H]2[C@H](Oc3cccnc3)CC[C@@H]21.O=C(O)C(F)(F)F | -18.12
14 | CCN1CCOCC12CCN(C(=O)C1CCCC1)CC2.O=C(O)C(F)(F)F | 72.95
15 | Cc1ccc(CN(C)c2nccc(-c3cn(C)nc3C)n2)o1 | -5.707
16 | CC(=O)N1CCn2c(-c3cccc(F)c3)cnc2C12CCNCC2.O=C(O)C(F)(F)F | 7.148
17 | Cc1cnc(C)c(-c2cc(O)c3c(c2)CN(c2nccs2)CCO3)n1 | -4.792
18 | Cc1ccc(NC2CCN(C(=O)c3cccc(F)c3F)CC2)nn1 | -1.212
19 | O=C(Cc1ccccc1F)NCC1CCN(CCc2ccccc2)C1 (centres undefined) | -7.846
20 | O=C(CCCOc1cccc(F)c1)N1CCCC(n2cncn2)C1 (centres undefined) | 133
21 | Cc1cc(NC(=O)CN2CCOC(Cn3nc(C)cc3C)C2)n(C)n1 (centres undefined) | -0.6717
22 | CC(Cn1cccn1)NCc1nc(-c2ccc3c(c2)OCO3)no1 (centres undefined) | -6.149
23 | Cn1cc(C(=O)Nc2ccc(CC(=O)NC3CC3)cc2)nn1 | -0.7616
24 | NC(=O)c1cnn2c(C3CCCN(C4CCOCC4)C3)ccnc12 (centres undefined) | 143.8
25 | CS(=O)(=O)CCC(=O)N1C[C@@H]2CC[C@H](C1)N(Cc1ccccc1)C2=O | 8.046

Row | Structure (SMILES) | Percent Effect [%]
26 | CC(=O)c1ccc(OCC(=O)c2cccn2C)cc1 | 104.8
27 | Cc1nc(C(=O)N2CC(C)Sc3ccccc32)cs1 (centres undefined) | -0.9397
28 | O=C(O)C(F)(F)F.O=C(c1ccsc1)N1CCO[C@@H]2CN(Cc3cccs3)C[C@@H]2C1 | 14.76
29 | O=C(NC1CCCC1)N1CC[C@H]2[C@H]1CCN2c1nncs1.O=C(O)C(F)(F)F | 1.453
30 | CCc1nccn1C1CCCN(C(=O)c2cccc3c2OCO3)C1 (centres undefined) | 115.7
31 | Cc1ccc2nc(CN3CCN(C4CCCCC4)C(=O)C3)cc(O)c2c1 | -5.19
32 | CN(C)CC1COCCN1C(=O)c1ccccc1C(=O)c1ccccc1.O=CO (centres undefined) | -10.61
33 | Cc1noc(CN2CCN(CCS(C)(=O)=O)CC2)n1 | -3.839
34 | O=C(O)C(F)(F)F.O=C1N(CC2CC2)CCC12CCN(CC1CC1)CC2 | 11.64
35 | CCn1nccc1CNC(=O)C(C)n1cc2c(n1)c(C)nn2C (centres undefined) | 13.18
36 | Cc1cc(NC(=O)NCC(C)O)n(C)n1 (centres undefined) | -6.671
37 | CCC(=O)N1CCCC(c2nc(N(C)C)ncc2-c2ccc(F)cc2)C1 (centres undefined) | 103.1
38 | CC1=N[C@@]2(CC[C@@H]3CN(C(=O)NC(C)C)C[C@@H]32)C(=O)N1CC(C)C | 1.346
39 | CC(C)c1nc(C2CCCN2C(=O)c2nccnc2N)no1 (centres undefined) | -0.7868
40 | Cn1cc(C(=O)NC2CCN(C(=O)NCC3CCSCC3)CC2)cn1 | -0.1776
41 | COc1cc2ccn(CCCO)c(=O)c2cc1F | -13.96
42 | Cc1nn(C)c(N2CCOCC2)c1CNCc1ccc(C(C)O)cc1 (centres undefined) | 111.2
43 | CN1CCCC2(CCN(Cc3cncn3C3CCCCC3)C2)C1=O (centres undefined) | -0.6007
44 | Cc1nc(C)n(C2CCCN(C(=O)CCCOc3ccccc3)C2)n1 (centres undefined) | 1.016
45 | COc1ccnc(N2CCN(C(=O)c3cscn3)CC2)n1 | 2.321
46 | O=C(c1ccoc1)N1CCC(O)(C(F)(F)F)CC1 | 69.76
47 | COCCN1C(=O)CC(c2cccnc2)C12CCN(C(=O)C1CC1)CC2.O=C(O)C(F)(F)F (centres undefined) | 106.6
48 | CCOc1ccc(N(C)Cc2nnc(C)o2)cc1 | 3.578
49 | CC(C)(C)OC(=O)N1CCCC[C@H]1C(=O)NCc1nccs1 | 1.043
50 | CN1CCN(C(=O)c2nc3c(s2)CCCN3C(=O)C2CC2)CC1.O=C(O)C(F)(F)F | -2.349

Row | Structure (SMILES) | Percent Effect [%]
51 | CN(C)CCN1C(=O)CCC12CCCN(C(=O)c1ccncc1F)C2.O=C(O)C(F)(F)F (centres undefined) | 122.1
52 | COc1cccc2ccc(CN3CCN(c4cccnc4)CC3)nc12 | 1.116
53 | Cc1cc(NC(=O)CNC(C)(C)c2ccccc2)on1 | 5.655
54 | Cn1nc(Br)c2c(=O)n(CCc3ccccc3)cnc21 | -21.91
55 | CCN(Cc1cccc(C)c1)Cn1nc(C)c2c(C)onc2c1=O | 127.1
56 | c1ncn(CC2CN(CCCOc3ccc4c(c3)OCO4)CCO2)n1 (centres undefined) | 97.52
57 | CCN(C)c1ccc(CNC(=O)c2cc(C(N)=O)cs2)cc1F | -17.75
58 | O=C(CCn1cccn1)NCC(c1cccs1)N1CCOCC1 (centres undefined) | 0.8626
59 | CCCOC(C)C(=O)NCc1cc2n(n1)CCCN(C1CCCCC1)C2 (centres undefined) | 111
60 | CS(=O)(=O)CC(=O)N1C[C@H]2CCC[C@@]2(COCc2ccncc2)C1.O=C(O)C(F)(F)F | 108.3
61 | Cc1ncccc1-c1cc2cccnc2n1CCCNC(=O)C(C)(C)C.Cl | 83.99
62 | CN(Cc1ccsc1)C(=O)c1ccc(S(=O)(=O)NC(C)(C)C)cc1 | 98.59
63 | O=C(CCOc1cccc(F)c1)N1CCCC(n2cncn2)C1 (centres undefined) | -0.888
64 | O=C(O)C(F)(F)F.O=C(c1ccncc1)N1CCCC2(COCCN(c3ccccc3)C2)C1 (centres undefined) | 3.35
65 | CN1CCOC(C(=O)N(C)c2ccc3c(c2)CCO3)C1 (centres undefined) | -1.104
66 | Cc1ncsc1-c1nnc(C2CCN(Cc3ccccc3)CC2)o1 | 104.4
67 | Cn1cccc1CN1CCC2(CC1)CN(c1ncccn1)CCO2.O=C(O)C(F)(F)F | 0.2482
68 | CCCN(Cc1ccccc1)Cn1nc(C)c2c(C)onc2c1=O | 10.45
69 | CN1CCCC1CNC(=O)c1nnn(-c2ccc(F)cc2)c1C1CC1 (centres undefined) | -4.807
70 | CC(CCc1ccc(O)cc1)NC1CCN(S(C)(=O)=O)CC1 (centres undefined) | 7.002
71 | COc1cccc(CN2CCCC2c2cncc(Nc3nncs3)n2)c1 (centres undefined) | 147.7
72 | CCc1ccsc1C(=O)N1CCN(CC(C)O)CC1 (centres undefined) | 130.8
73 | CCS(=O)(=O)N1Cc2ncn(CC3CC3)c2C(COC)C1 (centres undefined) | 96.93
74 | CN(C)C(=O)N1CCN(Cc2noc(Cc3ccccc3)n2)CC1 | -7.499
75 | Cc1ncsc1C(=O)Nc1ccccn1 | 113.7

Row | Structure (SMILES) | Percent Effect [%]
76 | CN(CC(=O)NCC(C)(C)c1ccc2c(c1)OCO2)c1cnccn1 | -4.592
77 | CCc1c(C)nc2n(c1=O)CC(C(=O)NCc1cccs1)CS2 (centres undefined) | 101.3
78 | O=C(CCC1CCCO1)NCc1ccc(Br)cc1F (centres undefined) | 24.29
79 | COC1CN(C(=O)CC2CCCC2)CCC(=O)N(C)c2ccccc21 (centres undefined) | 101.3
80 | Cc1cnn(C2(C(=O)O)CCN(c3ccnc4cc(Cl)ccc34)CC2)c1 | -21.78
81 | NC(=O)CN1CCC(NC(=O)N2CCCC2c2ccncc2)CC1 (centres undefined) | -10.76
82 | Cc1ccc(N2Cc3nc(=O)[nH]n3C2=O)cc1 | -1.797
83 | Cn1cc(C(=O)N2CCN(c3ncccn3)CC2)ccc1=O | 122.7
84 | CC(C)(C)C(=O)NCC(=O)NCC1CCCS1 (centres undefined) | -13.47
85 | CC(C)n1cnnc1Cn1c(=O)cnc2ccccc21 | -19.8
86 | Cc1nc2sccn2c1CNC1(c2ccccc2F)CCCC1.O=C(O)CC(O)(CC(=O)O)C(=O)O | 86.58
87 | Fc1cnc(N2CCCC3(CN(Cc4ccccc4)CCO3)C2)nc1.O=C(O)C(F)(F)F (centres undefined) | 8.099
88 | Cn1ncnc1NS(=O)(=O)c1ccccc1 | -4.376
89 | O=C(NCCc1nncn1C1CC1)C1(Cc2ccccc2)CCC1 | 0.4274
90 | O=C(CCc1cccs1)N1CCCCC1Cn1cccn1 (centres undefined) | 8.16
91 | Cc1ccc(C(=O)N2CCC3(CC2)CC(NC(=O)C(C)C)CO3)cc1 (centres undefined) | -11.34
92 | CN1CCN(Cc2ccccc2CNC(=O)c2ccc(Br)cc2)CC1 | 1.874
93 | O=C([C@H]1COC[C@H]2CN(CC3CCC3)C[C@H]21)N1CCOCC1 | -17.46
94 | Cc1ccccc1C(=O)N1CCCn2cnc(CN3CCCC3=O)c2C1 | 104.2
95 | COCCN1CCC(CNC(=O)c2cc(C)cc(C)c2)C1 (centres undefined) | 11.6
96 | CC(C)CC(C(=O)N1CCCSCC1)N1CCCCC1=O (centres undefined) | -10.63
97 | N#CC(NC(=O)CS(=O)(=O)C1CCCC1)c1ccc(F)cc1F (centres undefined) | 10.46
98 | CCn1cnnc1C1CCN(C(=O)Cc2ccc(OC)c(F)c2)CC1 | -0.6685
99 | Cc1ccc(CN2CCc3ncc(CNS(C)(=O)=O)n3CC2)o1.O=C(O)C(F)(F)F | -0.4637
